Shown are actives, neighbours in structure and some others; about 21% of the full set was active somewhere.
CHX counter: Cycloheximide Counterscreen for Small Molecule Inhibitors of Shiga Toxin | cell reporter, cycloheximide protein synthesis inhibition counterscreen | max response, % | hit rate 12% among 300,000; in the data active means max response mostly above about 13%, no sharp cut-off; inactive means mostly below about 14%; further: read at 38.3 µM for the half of the compounds with a filed dose; 0% is about no effect
Pf growth 48h: Primary qHTS for delayed death inhibitors of the malarial parasite plastid, 48 hour incubation. hit rate 5.9% among 310,000. Potency, µM (top dose mostly 28.7 µM), inactives show at the highest dose activity change, negative = inhibition, hits mostly inhibitors. P. falciparum luciferase growth in erythrocytes, 48 h. AID 504832, 2011; further: potency means the concentration at half of the fitted maximal effect; on the % scale 0 is the no-effect control and ±100 the full control effect
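Luciferase-expressing parasites in RBCs, 2% Hct / 0.1% parasitemia final; RPMI 1640 + 0.5% Albumax; 37 C, 5% CO2, one generation; luminescence read-out, lower signal = inhibition.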
HCMV antiviral: qHTS Assay for inhibitors of the human cytomegalovirus (HCMV). HFF cells, HCMV-luciferase reporter, 72 h; stronger effect = lower value. activity change, negative = inhibition, % at 57.5 µM. hit rate 4.5% among 410,000; in the data active means activity change below about -60%; inconclusive means no clear call, values can overlap the other calls; inactive means above about -39%; further: on the % scale 0 is the no-effect control and ±100 the full control effect
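Two compound doses tested in HFFs infected with HCMV-luciferase, MOI 1 PFU/cell, 72 h at 37C. Lysate luminescence read with OneGlo; data normalized against buffer-only and 10uM Salinomycin inhibitor controls.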
Pf growth 96h: Primary qHTS for delayed death inhibitors of the malarial parasite plastid, 96 hour incubation; P. falciparum luciferase reporter growth, 96 h; Potency, µM (series often up to 28.7 µM), for the others: top-dose activity change, negative = inhibition, actives largely listed as inhibitors; hit rate 6.9% among 320,000; further: potency means the concentration at half of the fitted maximal effect; on the % scale 0 is the no-effect control and ±100 the full control effect
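Two parasite generations (96 h, 37 C, 5% CO2) of compound exposure in infected erythrocytes (0.05% parasitemia, 2% hematocrit). Luciferase-reporter P. falciparum; decreased luminescence indicates inhibited growth, aimed at apicoplast-acting delayed death.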
HCV inh: qHTS Assay for Inhibitors of Hepatitis C Virus (HCV); Huh7.5.1 HCVcc-Cre infection, luciferase reporter, 44 h; Potency, µM (series often up to 41.8 µM), without a hit: at the top dose activity change, negative = inhibition, hits mostly inhibitors; hit rate 3.4% among 340,000; further: potency means the concentration at half of the fitted maximal effect; on the % scale 0 is the no-effect control and ±100 the full control effect
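Antiviral activity was scored by luciferase reporter output from cells infected with HCVcc-Cre (~0.5 moi) in presence of compound, 44 h infection period, cells seeded 1,000/well 4 h prior.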
Shiga inhibitor: A qHTS for Small Molecule Inhibitors of Shiga Toxin. Vero cells, Shiga toxin protein synthesis inhibition reporter. inhibition, % at 38.7 µM. hit rate 9.2% among 290,000. AID 2315, 2010; in the data active means inhibition mostly above about 28%, no sharp cut-off; inactive means mostly below about 43%; further: 0% is about no effect
The depositor's hits bear a star; ? = inconclusive; · = no result shown; + = active, no number; [ ] = remark or other dose. Unless noted, the call rests on the fitted dose curve; in most records, active means well fitted inhibition curve with a large enough effect; inconclusive means small, poorly fitted or top-dose-only effect, or another doubt; inactive means no such curve, though single readings can be large or run the other way.

SMILES	CHX counter	Pf growth 48h	HCMV antiviral	Pf growth 96h	HCV inh	Shiga inhibitor
COc1nnc(-c2ccc(C)c(S(=O)(=O)NC(C)(C)CO)c2)c2ccccc12	-3	?	37	?	-18%	-13
COCCCNC(=S)NNC(=O)c1ccc(S(=O)(=O)N2CCC(C)CC2)cc1	-3	-16%	18	23%	7%	-6
COc1cc2c(cc1OC)C(COc1ccccc1OC)N(C(=O)c1ccco1)CC2 (centres undefined)	8	?	-25	6.6µM*	35%	-16
CC(=O)Nc1ccc(C(=O)Nc2ccc(S(=O)(=O)N3CCCCC3)cc2)cc1	-4	?	-21	5%	?	-1
CCOc1cc(C(=O)Nc2ncn[nH]2)cc(OCC)c1OCC	3	-4%	20	?	12%	-11
O=C(C1CC(=O)N(c2ccc3c(c2)OCCO3)C1)N1CCN(c2cccc(C(F)(F)F)c2)CC1 (centres undefined)	·	?	-26	11%	?	·
COc1cc(OC)c(C(=O)NCc2ccco2)cc1OC	15	-52%	-4	-16%	0%	-3
CNC(=O)c1ccsc1NC(=O)c1ccc(Cl)s1	-3	·	39	11%	-17%	-4
COc1cccc(NC(=O)N(Cc2c[nH]c3ccccc23)C2CCCCCC2)c1	·	·	-39	·	·	·
CC(C)Cn1c(N)c(C(=O)CSc2nnc(C3CC3)n2C2CC2)c(=O)n(C)c1=O	·	?	-1	8.3µM*	5%	·
O=C(O)c1cc(NN=Nc2cccc([N+](=O)[O-])c2)cc([N+](=O)[O-])c1	-2	2%	-29	-49%	9%	-6
CN(C)S(=O)(=O)N(CC(=O)Nc1ccccc1)c1ccccc1	-1	1%	-16	15%	4%	-4
O=C(CNS(=O)(=O)c1ccc(Br)cc1)N1CCN(c2ccc(F)cc2)CC1	-1	?	-31	13µM*	?	3
Cc1cccc(C)c1NC(=O)CC12CCCN1CCC2	·	-9%	·	6µM*	·	·
O=C(NCc1cccnc1)c1ccc2c(c1)OCO2	-3	7%	38	9.3µM*	12%	-4
O=[N+]([O-])c1ccc(N2N=C(c3ccccc3)CC2c2ccccc2O)cc1 (centres undefined)	-1	?	-63*	?	·	-6
Cc1ccc2nc(N3CCN(C(=O)C4CC4)CC3)sc2c1	·	·	33	·	·	·
CCCC(=O)N1c2nc(C(C)C)nn2C2(CCCCC2)[C@@H]2CCCC[C@@H]21	·	·	-75*	·	·	·
COc1ccc(-n2ncc3c(=O)n(CC(=O)Nc4ccc5c(c4)OCCO5)cnc32)cc1	-3	17%	-60*	4.7µM*	-29%	-2
O=c1[nH]cccc1-c1nc2ccccc2n1Cc1ccc(F)cc1	7	9%	-6	24%	15%	18
O=C(Nc1nc(-c2ccc3c(c2)OCO3)cs1)C1COc2ccccc2O1 (centres undefined)	16*	20%	-27	15%	2%	-21
Cc1cccc(-c2nc3c(c(SCC(=O)N4CCOCC4)n2)Cc2c(CO)cnc(C)c2O3)c1	5	5.9µM*	·	59%	11µM*	22
CSc1nsc(SCC(=O)Nc2ccc(Br)cn2)n1	28*	12%	-3	44%	-10%	78*
CC(C)C(NC(=O)Cc1ccccc1)C(=O)N1CCN(c2cccc(Cl)c2)CC1 (centres undefined)	·	?	-101*	?	11µM*	·
CCOc1ccc2oc(=O)cc(CN3CCN(c4ccc(OC)cc4)CC3)c2c1	·	·	40	·	·	·
SMILES	CHX counter	Pf growth 48h	HCMV antiviral	Pf growth 96h	HCV inh	Shiga inhibitor
CC(=O)Nc1ccc(C(=O)COC(=O)CCN2C(=O)C3CC=CCC3C2=O)cc1 (centres undefined)	3	11%	8	0%	-1%	13
Cc1c(C(=O)N2CCCCC2)oc2ccc(S(=O)(=O)N3CC(C)CC(C)C3)cc12 (centres undefined)	-5	?	·	12µM*	?	-7
CCN1C(=O)/C(=C2/C=Cc3ccccc3N2C)OC1=S	37*	·	74	6%	9%	44
COc1ccc(-c2nsc3c(SCc4ccccc4)ncnc23)cc1	20*	19%	-5	1.9µM*	19%	+
Cc1onc(-c2c(F)cccc2Cl)c1C(=O)OCC(=O)NC(N)=O	10	11%	-18	30%	?	-11
Cc1ccccc1NC(=S)N=Nc1c(O)n(C)c2ccc(S(=O)(=O)N3CCOCC3)cc12	11	3.3µM*	?	8%	?	-6

Screens (PubChem)
